About 79,000 compounds went through this panel and 15% of them were active in at least one assay; those are over-represented in the sample as a whole. Calls of active or inactive are those of the source. No stated cut-off is given here; in the data, active means growth inhibition above about 70%; inactive means the rest.
Legend:
[1] = NCI Yeast Anticancer Drug Screen. Data for the mec2-1 strain (AID 157); conditions: S. cerevisiae mec2-1 strain, hits give high values
Method in brief: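 Using mec2-1 yeast: add compound, measure growth, express inhibition versus vehicle-treated cultures.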

[2] = NCI Yeast Anticancer Drug Screen. Data for the rad14 strain (AID 159);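 further: 0% = growth of vehicle-treated control cultures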; conditions: S. cerevisiae rad14 strain growth inhibition, hits give high values
Method in brief: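 Yeast cells carrying a defined DNA-repair defect were exposed to compounds, and growth inhibition was calculated relative to vehicle-treated control cultures.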

[3] = NCI Yeast Anticancer Drug Screen. Data for the sgs1 mgt1 strain (AID 161);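 further: 0% = growth of cultures given vehicle only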; conditions: S. cerevisiae sgs1 mgt1 strain, hits give high values
Method in brief: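 Yeast cells carrying a defined DNA-repair defect were exposed to test compounds. Growth inhibition was measured relative to vehicle-treated controls.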

[4] = NCI Yeast Anticancer Drug Screen. Data for the CLN2oe strain (AID 163);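 further: 0% = growth of vehicle-only control cultures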; conditions: S. cerevisiae CLN2oe strain, hits give high values
Method in brief: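 Whole-cell yeast growth assay. A strain engineered for altered cell-cycle control received compound, and inhibition relative to vehicle-treated cultures was recorded.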

[5] = NCI Yeast Anticancer Drug Screen. Data for the cln2 rad14 strain (AID 165);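 further: 0% = growth equal to vehicle treated cultures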; conditions: S. cerevisiae cln2 rad14 strain, hits give high values
Method in brief: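 Yeast strain cln2 rad14, bearing defects in cell cycle control and DNA repair, serves as the test system; values reflect growth inhibition compared with vehicle.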

[6] = NCI Yeast Anticancer Drug Screen. Data for the bub3 strain (AID 167); conditions: S. cerevisiae bub3 mutant strain, hits give high values
Method in brief: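 Compounds were applied to a genetically altered yeast strain carrying a cell-cycle control defect. Growth inhibition was scored against vehicle-treated controls.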

[7] = NCI Yeast Anticancer Drug Screen. Data for the wt2 strain (AID 169);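 further: 0% = growth of vehicle-treated yeast cultures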; conditions: S. cerevisiae wt2 strain growth inhibition, hits give high values
Method in brief: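 Treated yeast vs. vehicle-treated yeast: growth inhibition determined.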

[8] = NCI Yeast Anticancer Drug Screen. Data for the mlh1 strain (AID 171);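 further: 0% = growth of vehicle-treated control cultures of the same strain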; conditions: S. cerevisiae mlh1 strain growth inhibition, hits give high values
Method in brief: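 A yeast strain with a defined genetic lesion serves as the test organism. Cultures receive compound or vehicle, and growth is measured.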

[9] = NCI Yeast Anticancer Drug Screen. Data for the sgs1 strain (AID 173);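 further: 0% = growth of vehicle-only control cultures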; conditions: S. cerevisiae sgs1 mutant, hits give high values
Method in brief: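 A genetically defined yeast mutant is incubated with the test compound, and its growth is compared to that of the same strain given vehicle.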

[10] = NCI Yeast Anticancer Drug Screen. Data for the mlh1 rad18 strain (AID 175); conditions: S. cerevisiae mlh1 rad18 strain growth inhibition, hits give high values
Method in brief: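 Steps: expose repair-defective yeast to compound; measure growth; express inhibition against vehicle-treated controls.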

[11] = NCI Yeast Anticancer Drug Screen. Data for the rad18 strain (AID 177); conditions: S. cerevisiae rad18 mutant growth inhibition, hits give high values
Method in brief: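 Measured value is growth inhibition of a yeast strain bearing a DNA repair alteration, referenced to vehicle-treated cells.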

[12] = NCI Yeast Anticancer Drug Screen. Data for the wt1 strain (AID 149);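 further: 0% = growth of vehicle-treated wt1 cultures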; conditions: S. cerevisiae wt1 strain (SPY 50644) growth inhibition, hits give high values
Method in brief: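 Yeast wt1 strain exposed to compounds; growth inhibition measured relative to vehicle-treated controls.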

[13] = NCI Yeast Anticancer Drug Screen. Data for the rad50EPP+ strain (AID 151);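 further: 0% = growth of vehicle-treated control cultures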; conditions: S. cerevisiae rad50 mutant strain, hits give high values
Method in brief: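 Read-out is yeast growth inhibition relative to vehicle; cells used were the rad50EPP+ strain.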

[14] = NCI Yeast Anticancer Drug Screen. Data for the mgt1 strain (AID 153); conditions: S. cerevisiae mgt1 mutant growth inhibition, hits give high values
Method in brief: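 Measured: inhibition of mgt1 yeast growth by compound, normalized to vehicle-treated cultures.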

[15] = NCI Yeast Anticancer Drug Screen. Data for the rad50 strain (AID 155);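 further: 0% = growth of vehicle-only cultures of the same strain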; conditions: S. cerevisiae rad50 strain growth inhibition, hits give high values
Method in brief: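 Yeast carrying a defined DNA repair defect were exposed to test compounds, and growth was compared with vehicle-treated controls to give percent inhibition.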

[16] = at 5.0 µM (retest, dose inferred, filed as 0.5)
[17] = at 50.0 µM (retest, dose inferred, filed as 5.0)

Measured: growth inhibition

O=c1c(Br)cc2c(-c3ccccc3)c3cc(Br)c(O)c(Br)c3oc-2c1Br
inactive: [1]; at 100.0 µM -1% | [2]; at 1.2 µM 2% | [2]; at 3.7 µM 17% | [2]; at 11.0 µM 31% | [2]; at 33.0 µM 22% | [2]; at 100.0 µM -4% | [3]; [16] 16% | [3]; [17] 7% | [3]; at 50.0 µM 61.3% | [4]; at 1.2 µM 3% | [4]; at 3.7 µM 5% | [4]; at 11.0 µM 9% | [4]; at 33.0 µM 23% | [4]; at 100.0 µM 15% | [5]; [16] 28% | [5]; [17] 12% | [5]; at 50.0 µM 55% | [6]; at 1.2 µM -4% | [6]; at 3.7 µM 4% | [6]; [16] 6% | [6]; [17] -6% | [6]; at 50.0 µM 54.2% | [7]; at 1.2 µM 10% | [7]; at 3.7 µM 17% | [7]; at 11.0 µM 21% | [7]; at 33.0 µM 18% | [7]; at 100.0 µM 6% | [8]; at 1.2 µM 0% | [8]; at 3.7 µM -29% | [8]; at 11.0 µM 12% | [8]; at 33.0 µM 18% | [8]; at 100.0 µM 25% | [9]; at 1.2 µM 0% | [9]; at 3.7 µM 8% | [9]; at 11.0 µM 26% | [9]; at 33.0 µM 22% | [9]; at 100.0 µM 13% | [10]; [16] 67% | [10]; [17] 58% | [11]; at 1.2 µM -8% | [11]; at 3.7 µM 9% | [11]; at 11.0 µM 1% | [11]; at 33.0 µM -2% | [11]; at 100.0 µM -10%
active: [6]; at 11.0 µM 76% | [6]; at 33.0 µM 92% | [6]; at 100.0 µM 79% | [10]; at 50.0 µM 83.4%

S=c1[nH]nc(Cc2ccccc2)c(=S)[nH]1
active: [12]; at 33.0 µM 92% | [12]; at 100.0 µM 97% | [14]; at 11.0 µM 83% | [14]; at 33.0 µM 97% | [14]; at 100.0 µM 97% | [15]; at 33.0 µM 89% | [15]; at 50.0 µM 72.6% | [15]; at 100.0 µM 95% | [1]; at 33.0 µM 91% | [1]; [17] 75% | [1]; at 100.0 µM 96% | [2]; at 33.0 µM 94% | [2]; at 100.0 µM 97% | [3]; [17] 83% | [3]; at 50.0 µM 86.3% | [4]; at 33.0 µM 91% | [4]; at 100.0 µM 96% | [6]; at 33.0 µM 94% | [6]; [17] 79% | [6]; at 50.0 µM 71.2% | [6]; at 100.0 µM 97% | [7]; at 33.0 µM 94% | [7]; at 100.0 µM 95% | [8]; at 11.0 µM 77% | [8]; at 33.0 µM 96% | [8]; at 100.0 µM 96% | [9]; at 33.0 µM 95% | [9]; at 100.0 µM 97% | [10]; at 50.0 µM 75.2% | [11]; at 33.0 µM 94% | [11]; at 100.0 µM 97%
inactive: [12]; at 1.2 µM -47% | [12]; at 3.7 µM -14% | [12]; at 11.0 µM 30% | [13]; at 1.2 µM -22% | [13]; at 3.7 µM -10% | [13]; at 11.0 µM -11% | [13]; at 33.0 µM 16% | [13]; at 100.0 µM 48% | [14]; at 1.2 µM 23% | [14]; at 3.7 µM 47% | [15]; at 1.2 µM -17% | [15]; at 3.7 µM -6% | [15]; [16] 63% | [15]; at 11.0 µM 36% | [15]; [17] 55% | [1]; at 1.2 µM -8% | [1]; at 3.7 µM -6% | [1]; [16] 7% | [1]; at 11.0 µM 29% | [1]; at 50.0 µM 64.2% | [2]; at 1.2 µM -3% | [2]; at 3.7 µM 26% | [2]; at 11.0 µM 69% | [3]; [16] 41% | [4]; at 1.2 µM 26% | [4]; at 3.7 µM 25% | [4]; at 11.0 µM 35% | [5]; [16] 45% | [5]; [17] 67% | [5]; at 50.0 µM 39.4% | [6]; at 1.2 µM 16% | [6]; at 3.7 µM 21% | [6]; [16] 46% | [6]; at 11.0 µM 51% | [7]; at 1.2 µM -40% | [7]; at 3.7 µM -1% | [7]; at 11.0 µM 62% | [8]; at 1.2 µM 14% | [8]; at 3.7 µM 34% | [9]; at 1.2 µM 2% | [9]; at 3.7 µM 10% | [9]; at 11.0 µM 64% | [10]; [16] 53% | [10]; [17] 60% | [11]; at 1.2 µM 9% | [11]; at 3.7 µM 3% | [11]; at 11.0 µM 42%

[Cl][Pt+2][Cl].[NH-]CC1(C[NH-])CCCCC1
inactive: [12]; at 1.2 µM -67% | [12]; at 3.7 µM -17% | [13]; at 1.2 µM -41% | [13]; at 3.7 µM -6% | [14]; at 1.2 µM -44% | [14]; at 3.7 µM 12% | [15]; at 1.2 µM -63% | [15]; at 3.7 µM -37% | [15]; [16] 26% | [1]; at 1.2 µM -67% | [1]; at 3.7 µM -19% | [1]; [16] 21% | [2]; at 1.2 µM -29% | [2]; at 3.7 µM 6% | [3]; [16] 53% | [4]; at 1.2 µM -5% | [4]; at 3.7 µM 14% | [4]; at 11.0 µM 62% | [5]; [16] 43% | [5]; at 50.0 µM 69.5% | [6]; at 1.2 µM -42% | [6]; at 3.7 µM 23% | [6]; [16] 45% | [7]; at 1.2 µM -23% | [7]; at 3.7 µM 28% | [8]; at 1.2 µM -68% | [8]; at 3.7 µM -2% | [9]; at 1.2 µM -14% | [9]; at 3.7 µM 11% | [10]; [16] 3% | [11]; at 1.2 µM -24% | [11]; at 3.7 µM -6%
active: [12]; at 11.0 µM 99% | [12]; at 33.0 µM 99% | [12]; at 100.0 µM 98% | [13]; at 11.0 µM 96% | [13]; at 33.0 µM 98% | [13]; at 100.0 µM 98% | [14]; at 11.0 µM 98% | [14]; at 33.0 µM 99% | [14]; at 100.0 µM 98% | [15]; at 11.0 µM 86% | [15]; at 33.0 µM 98% | [15]; [17] 100% | [15]; at 50.0 µM 91.1% | [15]; at 100.0 µM 98% | [1]; at 11.0 µM 98% | [1]; at 33.0 µM 99% | [1]; [17] 100% | [1]; at 50.0 µM 91.9% | [1]; at 100.0 µM 98% | [2]; at 11.0 µM 96% | [2]; at 33.0 µM 98% | [2]; at 100.0 µM 98% | [3]; [17] 100% | [3]; at 50.0 µM 92.7% | [4]; at 33.0 µM 98% | [4]; at 100.0 µM 98% | [5]; [17] 100% | [6]; at 11.0 µM 97% | [6]; at 33.0 µM 99% | [6]; [17] 100% | [6]; at 50.0 µM 91.7% | [6]; at 100.0 µM 98% | [7]; at 11.0 µM 90% | [7]; at 33.0 µM 99% | [7]; at 100.0 µM 99% | [8]; at 11.0 µM 97% | [8]; at 33.0 µM 98% | [8]; at 100.0 µM 97% | [9]; at 11.0 µM 83% | [9]; at 33.0 µM 98% | [9]; at 100.0 µM 97% | [10]; [17] 99% | [10]; at 50.0 µM 88.8% | [11]; at 11.0 µM 89% | [11]; at 33.0 µM 97% | [11]; at 100.0 µM 96%

— PubChem BioAssay (NCI)
